VDR inh = Inhibitors of the vitamin D receptor (VDR): qHTS | VDR-SRC2-3 peptide fluorescence polarization, 2 h | Potency, µM, inactives show max response, negative = inhibition, hits mostly inhibitors | 0.93% of 400,000 active
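Fluorescence polarization assay measuring small-molecule disruption of VDR binding to the coregulator peptide SRC2-3. Compounds were pin-transferred (23 nl) into the reagent mix and incubated 2 h at room temperature before reading.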
PLK1 PBD block = qHTS for Inhibitors of PLK1-PDB (polo-like kinase 1 - polo-box domain): Primary Screen | 2.8% of 360,000 active | AID 720504, 2013 | Plk1 PBD binding of FITC phosphopeptide, fluorescence polarization | Serine/threonine-protein kinase PLK1 (Homo sapiens), P53350 | Potency, µM, for the others: max response, negative = inhibition, hits mostly inhibitors; also: series mostly up to about 57 µM; nearly all actives have a fitted effect of over 65% in size
Target sequence (P53350 whole entry, looked up, the tested form may be a part): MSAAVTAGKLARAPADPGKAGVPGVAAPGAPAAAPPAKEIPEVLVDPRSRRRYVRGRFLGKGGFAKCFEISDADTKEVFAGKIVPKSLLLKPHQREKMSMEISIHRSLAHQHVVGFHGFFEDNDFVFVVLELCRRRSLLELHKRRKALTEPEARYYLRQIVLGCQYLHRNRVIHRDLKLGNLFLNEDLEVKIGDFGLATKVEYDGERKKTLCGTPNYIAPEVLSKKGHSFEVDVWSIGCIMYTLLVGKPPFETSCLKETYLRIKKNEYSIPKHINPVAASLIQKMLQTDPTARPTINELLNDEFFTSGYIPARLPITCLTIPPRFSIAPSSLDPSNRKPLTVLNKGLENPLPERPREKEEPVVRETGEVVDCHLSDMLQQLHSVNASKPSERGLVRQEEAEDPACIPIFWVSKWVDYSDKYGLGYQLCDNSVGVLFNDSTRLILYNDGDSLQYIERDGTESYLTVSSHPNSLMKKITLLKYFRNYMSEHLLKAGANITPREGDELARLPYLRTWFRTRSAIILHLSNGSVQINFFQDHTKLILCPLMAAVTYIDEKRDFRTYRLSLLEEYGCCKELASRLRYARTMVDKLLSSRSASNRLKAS
ALOX12 inh = Primary qHTS assay for inhibitors of human arachidonate 12S-lipoxygenase (ALOX12): Round 2; 1.1% of 580,000 active; Polyunsaturated fatty acid lipoxygenase ALOX12 (Homo sapiens), P18054; purified 12hLO, xylenol orange hydroperoxide absorbance; AID 1671190, 2021; Potency, µM (titrated, usually from 108 µM), for inactives: top-dose activity change, negative = inhibition, usual class: inhibitors
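Hydroperoxide product was detected by ferrous iron/xylenol orange as the 573 to 405 nm absorbance ratio. Arachidonic acid at 40 uM (final) was turned over for 30 min at room temperature by 150 nM human 12hLO, pH 7.0 Hepes buffer, after 15 min compound preincubation.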
Sfp PPTase inh = qHTS Assay for Inhibitors of Bacillus subtilis Sfp phosphopantetheinyl transferase (PPTase); Potency, µM, for inactives: largest response in the series, negative = inhibition, most hits filed as inhibitors; 3.5% of 310,000 active; Biochemical Sfp PPTase activity, qHTS;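 also: the enzyme is Sfp with the accession as filed and its product quenches rhodamine fluorescence; 0% = enzyme reaction without inhibitor and -100% = no enzyme wells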
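Compounds were incubated with enzyme (final 15 nM) for 15 min at room temperature before substrate addition started the reaction. Fluorescence at 525 nm excitation, 598 nm emission was recorded immediately and after 30 minutes.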
An asterisk follows results filed as active; ? = inconclusive; / = not tested or not shown; ! = not confirmed by another sample; [ ] = remark or other dose. A selection: hits, their analogues and other compounds. The true share with any hit is near 4.2%. Calls follow the shape of the dose curve; as a rule, active = well fitted curve in the direction sought with a large enough effect; inconclusive = small, poorly fitted or top-dose-only effect, or another doubt; inactive = no such curve, though single readings can be large; an effect the other way counts as inactive or inconclusive. Unless noted, % is scaled to controls: 0 for no effect and ±100 for the full control effect; potency is read from the fitted curve at half-maximal effect.

SMILES | VDR inh | PLK1 PBD block | ALOX12 inh | Sfp PPTase inh
c1ccc2cc(-c3cc4ccccn4c3)ccc2c1 | -26% | -3% | ? | 6%
N#C/C(=C\c1ccc(F)c(Cl)c1)S(=O)(=O)c1ccccn1 | 6% | 12µM* | 0% | 12%
O=c1cc(-c2ccc(O)cc2)oc2cc(O)c([C@@H]3O[C@H](CO)[C@@H](O)[C@H](O)[C@H]3O)c(O)c12 | -6% | 7% | -20% | 6%
COc1ccc(-c2nnc(Nc3ccc(OC)c(C(N)=O)c3)c3ccccc23)cc1 | 24% | / | -21% | /
O=S(=O)([O-])CCC[N+]1(CC#Cc2ccccc2)CCCCC1 | ? | 4.7µM* | 0% | 30%
COc1ccc(S(=O)(=O)NCc2ccc(C(=O)NCCCN3CC(C)CC(C)C3)cc2)cc1 (configuration not stated) | -12% | 27µM* | -7% | 5%
Cc1ccccc1CS(=O)(=O)Cc1ccc(C(=O)NCCc2ccccc2)o1 | -17% | 30µM* | 5% | 12%
CCOC(=O)N=S(N)(=O)c1ccccc1 (configuration not stated) | 10% | -5% | -21% | -4%
COc1ccc(S(=O)(=O)N(Cc2cccnc2)Cc2cc3ccccc3[nH]c2=O)cc1 | -23% | 27µM* | 1% | 26%
Cn1c(CCc2nc3ccccc3[nH]2)nnc1SCC#N | -19% | 19µM* | -13% | -11%
NC(=S)c1cc2cc(Br)ccc2oc1=O | ? | ? | -16% | 3%
O=C(CN1CCC(NC(=O)c2ccco2)CC1)Nc1ccccc1[N+](=O)[O-] | / | / | / | 4%
CC(C)NC(=O)NC(=O)COc1ncnc2sccc12 | ? | 27µM* | -15% | -12%
COc1ccc(-n2c(N)c(C(=O)NCc3ccco3)c3nc4ccccc4nc32)cc1OC | -13% | -3% | -4% | ?
Cn1c(=O)c2c(nc(SCc3cccnc3)n2Cc2ccccc2)n(C)c1=O | -3% | -20% | ? | 79µM*
CC(C)N(C(=O)Cn1cnc2c(cnn2-c2ccccc2Cl)c1=O)C(C)C | 6% | -4% | 9% | 10%
Cc1ccc(C(=O)Nc2sc(C)c(C)c2C(=O)c2ccccc2)cc1 | 45µM* | 3µM* | ? | 20µM*
C=CCn1c(CSCc2ccc(Cl)cc2Cl)nnc1SCC(=O)Nc1ccc(C(=O)O)cc1 | 27% | -20% | 0% | 11%
Cc1ccc(-n2ncc3c2CC(C)(C)CC3NC(=O)CCCN2CCCCC2=O)cc1 (configuration not stated) | -17% | 27µM* | 4% | 8%
CN1/C(=C\C=N\NC(=O)c2ccc(O)cc2)C(C)(C)c2ccccc21 | -10% | -8% | 12% | 4%
COCCN=c1scc(-c2cccs2)n1/N=C/c1ccc(O)c(O)c1O | -29% | 7.5µM* | ? | 7.1µM*
Cc1ccc(S(=O)(=O)N/N=C2/CC(c3ccccc3)Oc3ccccc32)cc1[N+](=O)[O-] (configuration not stated) | 1% | 12µM* | ? | 3%
COc1cc(Cl)c(C)cc1NC(=O)CCCN1C(=O)CCC1=O | -14% | -4% | 3% | 13%
COC(=O)c1ccccc1NC(=O)CN1CCOCC1 | 5% | 1% | -15% | 15%
COc1ccc(C(CC(=O)c2ccc(C)cc2)Sc2ccccc2N)cc1 (configuration not stated) | / | -21% | 50µM* | /
SMILES | VDR inh | PLK1 PBD block | ALOX12 inh | Sfp PPTase inh
Cc1nn(C)cc1CN(C)C(=O)c1cc2nc(-c3ccco3)cc(C(F)(F)F)n2n1 | -12% | -7% | -10% | 35µM*
CCc1ccc(C(=O)CSc2n[nH]c(C)n2)cc1 | ? | 27µM* | 0% | 56µM*
O=C(Cc1cccnc1)N1CCC(N2C(=O)C3(CCCCC3)C2c2ccccc2)CC1 (configuration not stated) | / | / | 36% | /
Cc1cc(SC#N)cc(C)c1NC(=O)CCl | ? | ? | -9% | -28%
O=C(CCc1cccnc1)NC12CC3CC(CC(C3)C1)C2 | / | / | 3% | /
COc1ccccc1CN1CC(C(=O)NCc2ncccc2C)CCC1=O (configuration not stated) | 12% | -17% | 0% | 12%
N#CC1=C(N)SC2(CCCCC2)SC1c1ccccc1 (configuration not stated) | -29% | 21µM* | / | 10µM*
COCCNC(=S)N/N=C1\CC(C)CC(C)(C)C1 (configuration not stated) | ? | -8% | ? | 50µM*
Cc1cccc2sc(NC(=O)C3CSC4(C)CCC(=O)N34)nc12 (configuration not stated) | -9% | -4% | 65% | -4%
COc1cccc(CNC(=O)C2CCN(S(=O)(=O)c3ccc4c(c3)NC(=O)C(C)S4)CC2)c1 (configuration not stated) | 19% | -5% | -20% | 14%
c1ccc(CCN(Cc2ccccc2)C2CCN(C3CCCC3)CC2)cc1 | -8% | -9% | ? | 50µM*
CC(C)Cn1c(=S)[nH]c2cc(Cl)ccc21 | -17% | 24µM* | ? | -30%
CCOc1ccc(OCC)c(NS(=O)(=O)c2cccc3nsnc23)c1 | 29% | 0% | -1% | -9%
O=C(Nc1cc(S(=O)(=O)Nc2ccc(Cl)cc2)ccc1N1CCCCC1)c1ccc(F)cc1Cl | -7% | 9.5µM* | ? | ?
O=C(NCC(c1ccco1)N1CCOCC1)c1ccc([N+](=O)[O-])cc1 (configuration not stated) | -15% | -10% | 7% | -1%
O=c1cc(-c2ccc(C3CCCCC3)cc2)[nH][nH]1 | -22% | 24µM* | 8% | 0%
CC(=O)N1N=C(c2c(-c3ccccc3)c3cc(C)ccc3[nH]c2=O)CC1c1ccco1 (configuration not stated) | -11% | -4% | -4% | ?
COc1ccc(S(=O)(=O)/N=C2\C=C(Nc3ccc(O)cc3)C(=O)c3ccccc32)cc1 | -6% | -7% | -8% | -10%
CC(=O)Nc1ccc(S(=O)(=O)NNC(=O)COc2ccc(C(C)(C)C)cc2)cc1 | -8% | 27µM* | 1% | 0%
COc1ccc(C(=O)CSc2nnc(NC(=O)C3CC(=O)N(c4ccccc4)C3)s2)cc1 (configuration not stated) | 7% | -3% | -14% | -3%
Cc1cccc(CCNC(=O)CCc2c(C)nc3c(c(C)nn3-c3ccccc3)c2C)c1 | -7% | / | -23% | /
CC(C)(C)c1ccc(-c2cc(C[C@H]3CNCC[C@H]3CC(=O)O)no2)cc1 | / | / | 20%[176 µM] | /
c1csc(-c2nn3c(Cn4nnc5ccccc54)nnc3s2)c1 | 14% | -9% | -2% | 9%
NS(=O)(=O)c1ccc(NC(=S)N2CCN(C(=O)C3CCCO3)CC2)cc1 (configuration not stated) | ? | 11µM* | / | -18%
O=C(NC(=S)N1CCCc2ccccc21)c1ccc(Cl)cc1 | ? | 27µM* | -26% | 22µM*
SMILES | VDR inh | PLK1 PBD block | ALOX12 inh | Sfp PPTase inh
S=c1[nH]nc(-c2ccccc2)n1C1C=CCCC1 (configuration not stated) | -6% | -29% | 45µM* | -18%
CCOc1ccc(CN(C)C(=O)Cn2cnc3c(cnn3C)c2=O)cc1OC | / | / | 29% | /
COc1ccc(-c2nn(-c3ccccc3)cc2C(=O)n2nnc3ccccc32)cc1 | 5% | -11% | 15% | -1%
Cc1ccc(S(=O)(=O)N2[C@@H](c3cccc(Cl)c3)C(C(=O)O)=CC[C@H]2c2cccc(C)c2)cc1 | -25% | ? | -22% | /
COc1ccc(CCNC(=O)CCN2C(=O)C3CC=CCC3C2=O)cc1OC (configuration not stated) | 9% | 24µM* | 0% | 13%
O=C(O)CCN1C(=O)C2C3CC(C2C1=O)C1C(c2ccccc2)c2sc(=O)n(-c4ccccc4)c2SC31 (configuration not stated) | ? | 42µM* | -4% | ?
CCOC(=O)c1[nH]c(=S)n(Cc2ccccc2)c1C(=O)OCC | 13% | -11% | ? | /
Cn1c(SCC(=O)c2ccc(O)c(O)c2)nnc1-c1ccccc1 | -20% | -2% | -21% | 79µM*
O=C(O)c1ccccc1-c1ccccc1C(=O)Nc1ccc2c(c1)[nH]c(=O)c1ccccc12 | -20% | -14% | -11% | -4%
CC(C)C[C@@H](CNCC(=O)[C@H](CC(C)C)NC(=O)c1[nH]cnc1C(=O)N[C@H](CN)CC(C)C)NC(=O)c1nc[nH]c1C(=O)N[C@@H](Cc1ccccc1)C(=O)O | ? | 21µM* | 3% | /
